Our source for the binding signal values is paper PMC7819943, “Rice protein-binding microarrays: a tool to detect cis-acting elements near promoter regions in rice”.

Whole data set: some 68,000 sequences, median “fluorescence intensity (a.u.)” near 9,100, cut for the highest 2% near 16,000. The sample as a whole holds a higher share of the highest values than the screen did.

Chain of OsWRKY34 (Q0JBA9 entry or part of it): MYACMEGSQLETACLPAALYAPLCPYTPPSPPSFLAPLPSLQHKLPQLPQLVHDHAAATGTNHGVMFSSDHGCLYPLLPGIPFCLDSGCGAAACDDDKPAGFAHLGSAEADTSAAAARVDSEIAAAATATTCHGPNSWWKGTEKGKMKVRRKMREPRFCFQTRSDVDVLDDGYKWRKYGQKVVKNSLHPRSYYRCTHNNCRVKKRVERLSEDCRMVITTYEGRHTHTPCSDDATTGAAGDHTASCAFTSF

In the experiment the target is OsWRKY34 (Oryza sativa, UniProt Q0JBA9 1-250). Put plainly: protein-binding microarray (RPBM); PBS, 2% BSA, 51.3 ng/ul salmon testes DNA, 50 uM zinc acetate, 200 nM TF, 25 C, 1 h; high values mean tight binding. The note with it: protein: recombinant; tags: N-terminal polyhistidine and DsRed monomer fusion (pET32a); label: CyDye5-dUTP incorporated in the synthesized complementary strand; 3' TTTTT single-stranded linker to array surface; dsDNA, one strand shown. The gist of the method:
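Polyhistidine-tagged DsRed fusions of transcription factors, joined at the N-terminus, were expressed in E. coli BL21-CodonPlus and isolated on Ni–NTA. They were incubated at 200 nM for 1 h at 25 °C on a custom Agilent array, double-stranded and BSA-blocked, in PBS with 2% BSA, salmon testes DNA and 50 µM zinc acetate. The binding signal is per-feature fluorescence intensity (arbitrary units) read on an Axon 4000B scanner after washing.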
For the sequence “TCCATGCAGTCTTCTTCTTCTGCAGCCTATGCTGTTAGTCCGGAGTCACCTAGTGCAG”, the binding signal is 11700 fluorescence intensity (a.u.).

On to “TTCCTTTTTTTACGTGGCAACAGTTAGGGGTGGGCATTCGCGGAGTCACCTAGTGCAG”, for which the binding signal was 18400 fluorescence intensity (a.u.).

Consider “ACTCTTTACTCTTTCTTTTCTTCTTTCTTTTTTGGCGGGGCGGAGTCACCTAGTGCAG”, for which the binding signal is 21200 fluorescence intensity (a.u.).

Regarding “GTCCGCTTCCATTGGGAGCGCGGCTACTGGCTGGGTTTACCGGAGTCACCTAGTGCAG”, the binding signal is 8770 fluorescence intensity (a.u.).

With “CCTTACCGTACAAGGGAGGAGGAGGTGGTGGTGGTGGAGGCGGAGTCACCTAGTGCAG”, the binding signal was 13000 fluorescence intensity (a.u.).

Consider “TCATCATGTGACCGACCACCGCATCCTCAGTTGACCCAGTCGGAGTCACCTAGTGCAG”, for which the binding signal was 8640 fluorescence intensity (a.u.).

With “ACTCACTGTTGCCTGTTGGTTTGTTGTCAGTAGCGCTAGGCGGAGTCACCTAGTGCAG”, the binding signal is 8370 fluorescence intensity (a.u.).

On to “GCTCGCCCGTCTTTCGCTCTGCCCGCAGCCCGCCGCCGCTCGGAGTCACCTAGTGCAG”, for which the binding signal is 14000 fluorescence intensity (a.u.).

For “AAATGTTACAATCATGCTCCAAACTCACACCTTGTTTAACCGGAGTCACCTAGTGCAG”, the binding signal was 8540 fluorescence intensity (a.u.).

As for “ATTCGAGATCAGCTTTCTCTTCTATTTTGCTACTAGTTCTCGGAGTCACCTAGTGCAG”, the binding signal is 13000 fluorescence intensity (a.u.).

For “GTCATATGGCACCATGCTTGCTCTCCACTCTTCAATCAGTCGGAGTCACCTAGTGCAG”, the binding signal is 9490 fluorescence intensity (a.u.).

As for “TTCGTATTTGTTTCCGTATCCGGATTATTCATATTCGTTTCGGAGTCACCTAGTGCAG”, the binding signal was 8050 fluorescence intensity (a.u.).

For the sequence “AACTTGGTGGGTTTGGTTTTGCTCTTTCTGTTGACCAAGCCGGAGTCACCTAGTGCAG”, the binding signal was 12000 fluorescence intensity (a.u.).

With “CGTCCAACTTTGATCGTCCGTTTTATTTGAATTTTTTTATCGGAGTCACCTAGTGCAG”, the binding signal was 11200 fluorescence intensity (a.u.).

As to “TTGTTCTTCTTTTTTGGTCTGGTTTTTTTTGTGGTTTCTTCGGAGTCACCTAGTGCAG”, the binding signal is 16700 fluorescence intensity (a.u.).

With “TTGAGTTGTGTTCTTGGTTGGGGAGGAGGAGGAGGAGATGCGGAGTCACCTAGTGCAG”, the binding signal is 15100 fluorescence intensity (a.u.).

Take “TGTCGCCATCGTATCACCGTCGCGTCGCCATCCCGTCGCCCGGAGTCACCTAGTGCAG”: the binding signal was 8070 fluorescence intensity (a.u.).

With “GCAACCACTGTCTCGCTCTCCGCCGCCATCGCCGCCGCCGCGGAGTCACCTAGTGCAG”, the binding signal is 10500 fluorescence intensity (a.u.).

Consider “TCCCAGCAAATGCAACGCTCGTACTCCTCGCATCAACAGCCGGAGTCACCTAGTGCAG”, for which the binding signal is 8210 fluorescence intensity (a.u.).

For “ACTTATTTTAGTTTGACTTGATTTTTCATCAAATGTTTTTCGGAGTCACCTAGTGCAG”, the binding signal is 10400 fluorescence intensity (a.u.).

With “TCTCTTCTCTTTCTCTCCTCTCTTTTTGCCGCCGCTCGAGCGGAGTCACCTAGTGCAG”, the binding signal is 8900 fluorescence intensity (a.u.).

Take “AGCGATGGTGGTGGTGGTGGTGGTGGTGGCTGGGTTGCTTCGGAGTCACCTAGTGCAG”: the binding signal was 28200 fluorescence intensity (a.u.).

As for “CGTCGAACGTCCACTACCATCCTCTTGTTAATCCCGCAAACGGAGTCACCTAGTGCAG”, the binding signal was 8060 fluorescence intensity (a.u.).

Consider “GATGACGCCGTTGACTTTTTCTCACATGTTTGACCAATCGCGGAGTCACCTAGTGCAG”, for which the binding signal was 36900 fluorescence intensity (a.u.).

Take “TGCTCTTTTTTTCTTGATTATAACCTTCCGGGGTAGTTTTCGGAGTCACCTAGTGCAG”: the binding signal is 8720 fluorescence intensity (a.u.).

With “GAAAAGCCACTAATCTCCAACCTCGTCTACACTTCTCCAACGGAGTCACCTAGTGCAG”, the binding signal is 8970 fluorescence intensity (a.u.).

Take “GTGTGTTTTTCTGCCATTTTTCGCCTTAGGTCTTCGCAATCGGAGTCACCTAGTGCAG”: the binding signal is 12300 fluorescence intensity (a.u.).

Regarding “TCCGCCCTCTGACCGCGGCGCCAAAGCTCCTCCGCGCGCGCGGAGTCACCTAGTGCAG”, the binding signal was 8030 fluorescence intensity (a.u.).

“CTCCTCTAACGTACCATAGAGGGACATACGTTTCTGATGTCGGAGTCACCTAGTGCAG”: the binding signal is 8720 fluorescence intensity (a.u.).

As for “CTAGCTTTGAGGTGGAGGTGGTGGTGGAGGAGGAGGAGGACGGAGTCACCTAGTGCAG”, the binding signal is 12600 fluorescence intensity (a.u.).

Take “CGGGGAGGAGGGAGGAATAAATACGTCCTAGTCGATCAGCCGGAGTCACCTAGTGCAG”: the binding signal is 8150 fluorescence intensity (a.u.).

Take “CATCTGATCGGCATCGGCATCGTCCTCGTCCTCGGCATCACGGAGTCACCTAGTGCAG”: the binding signal is 9990 fluorescence intensity (a.u.).

Regarding “AATTGTAAAGTTGACTTTAATGTTTTTTTTATTGTGGTTTCGGAGTCACCTAGTGCAG”, the binding signal was 8740 fluorescence intensity (a.u.).

For “AAGTAAGATGCCACACACCATAGTCTGCTTCACTGTCAACCGGAGTCACCTAGTGCAG”, the binding signal is 9080 fluorescence intensity (a.u.).

For the sequence “GAGTTGGGTTGGAGTGGTTTGGATCGCTGCTTCACTAGGGCGGAGTCACCTAGTGCAG”, the binding signal is 27400 fluorescence intensity (a.u.).

For “GATTTGTATTGGTTTTAATAGTAGGGGAATTTCTATACCTCGGAGTCACCTAGTGCAG”, the binding signal is 8140 fluorescence intensity (a.u.).

“TTGCATTTTTGACTGTTTGCGTTGACTCCCTCACTTCTTCCGGAGTCACCTAGTGCAG”: the binding signal was 16400 fluorescence intensity (a.u.).

Consider “ATATATATATATATATATATATATATATATATGCGCAGAGCGGAGTCACCTAGTGCAG”, for which the binding signal is 9140 fluorescence intensity (a.u.).

Take “ATATATATATATATATATATACATACATATACACACACACCGGAGTCACCTAGTGCAG”: the binding signal was 8050 fluorescence intensity (a.u.).

Take “GTTCGTTCGCCCTGCTGCTTCTCCCGCCGCATCCATCCCGCGGAGTCACCTAGTGCAG”: the binding signal is 9640 fluorescence intensity (a.u.).

Turning to “CAGCGGAGAGCGGCGGCGGCGAGTAGGATGGGGTTTGATTCGGAGTCACCTAGTGCAG”, the binding signal is 8380 fluorescence intensity (a.u.).

Take “CTTCCCACGCCAACGCCTCCGCTCCCGCTCGTACCACGCGCGGAGTCACCTAGTGCAG”: the binding signal was 8090 fluorescence intensity (a.u.).
